Laboratory results: PubChem BioAssay
Active and inactive are the calls of the source.

How the values were obtained:
[1] = binders of probe aFSTL3 on microarray, primary screen, stem cell growth factor project, biochemical, small-molecule microarray, fluorescence 635/667 (AID 1064); conditions: higher = more signal;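 also: measures binding of the biotinylated anti-FSTL3 antibody to printed compounds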
[2] = binders from COS7 lysate, DM2A8 probe, primary screen, torsin A project, cell lysate, small-molecule microarray, fluorescence 635/667 (AID 1065); conditions: higher = more signal, COS7 lysate expressing mutant human TOR1A
[3] = binders of probe aFGF2 on microarray, primary screen, stem cell growth factor project, biochemical, small-molecule microarray, fluorescence 635/667 (AID 1067); conditions: higher = more signal;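 also: measures binding of biotinylated aFGF2 protein to printed compounds on slides; z-score merges feature fluorescence and signal-to-noise across triplicate slides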
[4] = binders of probe aFGF10 on microarray, primary screen, stem cell growth factor project, biochemical, small-molecule microarray, fluorescence 635/667 (AID 1071); conditions: higher = more signal;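 also: score merges 667 nm spot intensity and signal to noise from triplicate slides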
[5] = biological target: Neurogenic locus notch homolog protein 2 (Homo sapiens) (UniProt Q04721); experiment: Notch2 binders on small-molecule microarrays, primary screen, biochemical, small-molecule microarray, 635 nm fluorescence, stem cell growth factors (AID 1073); conditions: Notch2 binding, higher = more signal
[6] = biological target: Pro-neuregulin-1, membrane-bound isoform (Homo sapiens) (UniProt Q02297); experiment: NRG1 binders on small-molecule microarrays, primary screen, psychiatric disease protein project, biochemical, small-molecule microarray, fluorescence 635/667 (AID 1075); conditions: NRG1 binding, 635 nm fluorescence, higher = more signal;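 also: score combines 667 nm spot fluorescence with signal to noise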
[7] = test system: Neuregulin-1 EGF-like domain; experiment: binders of neuregulin-1 EGF-like domain, primary screen, biochemical, small-molecule microarray, 635 nm fluorescence (AID 1081); conditions: small-molecule microarray binding, higher = more signal;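 also: binding of the protein to compounds printed on small-molecule microarray slides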
[8] = FRG1 promoter luciferase signal modulators, primary screen, FRG1 inhibition for FSHD, cell-based, C2C12 myotubes, firefly/Renilla luciferase, luminescence (AID 1084); conditions: higher = more signal, called active from +8 up or from −8 down
[9] = binders of probe aFST on microarray, primary screen, stem cell growth factor project, biochemical, small-molecule microarray, fluorescence 635/667 (AID 1086); conditions: higher = more signal;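 also: score merges 667 nm fluorescence with signal-to-noise of each printed compound spot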
[10] = binders of probe aHhip on microarray, primary screen, stem cell growth factor project, biochemical, small-molecule microarray, fluorescence 635/667 (AID 1087); conditions: higher = more signal;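 also: score merges spot fluorescence at 667nm with spot signal to noise ratio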
[11] = test system: PRMT1 (protein arginine N-methyltransferase 1); experiment: PRMT1 binders on small-molecule microarrays, primary screen, biochemical, small-molecule microarray, 635 nm fluorescence (AID 1088); conditions: small-molecule microarray binding, higher = more signal;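 also: binding of Prmt1 protein to compounds spotted on small-molecule microarray slides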
[12] = yeast growth modulation, basal conditions, primary screen, YJM789 clinical isolate, OD600, 24 h (AID 1089);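 also: growth of clinical yeast isolate S. cerevisiae YJM 789 seeded 1000 cells per well; test concentration not given here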; conditions: S. cerevisiae YJM789 growth, higher = more signal, called active from +8 up or from −8 down
[13] = fission yeast growth modulation, primary screen, strain 972, OD600, 24 h, no modulator (AID 1090);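 also: basal condition with compound alone and no growth modifier present; test concentration not given here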; conditions: S. pombe 972 growth, higher = more signal, called active from +8 up or from −8 down
[14] = S. cerevisiae growth modulation with rapamycin, primary screen, strain BY4716, OD600, 96 h (AID 1091); conditions: higher = more signal, called active from +8 up or from −8 down; also: test concentration not given here
[15] = biological target: Torsin-1A-interacting protein 2 (Homo sapiens) (UniProt Q8NFQ8); experiment: LULL1 binders on small-molecule microarray, primary screen, cell lysate, human LULL1 lysate, 635/667 nm fluorescence (AID 1092); conditions: hLULL1 lysate binding, 635 nm fluorescence, higher = more signal;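 also: probe is lysate of COS7 cells overexpressing human LULL1; score merges per-feature 667 nm fluorescence with signal-to-noise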
[16] = E. coli growth modulation, two-sided OD650, primary screen, E. coli filamentation project, strain DRC41, 24 h (AID 1093); conditions: OD650, 24 h, higher = more signal, called active from +8 up or from −8 down;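 also: MC1000 strain lacking acrAB efflux and sulA so SOS filamentation is blocked; test concentration not given here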
[17] = small-molecule microarray binders of probe aLefty2, primary screen, biochemical, biotinylated probe, 635/667 nm fluorescence (AID 1094); conditions: higher = more signal;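 also: score merges spot fluorescence near 667 nm with spot signal-to-noise ratio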
[18] = test system: Noggin (protein binding on small-molecule microarray); experiment: Noggin binders on small-molecule microarray, primary screen, biochemical, 635/667 nm fluorescence (AID 1095); conditions: 635 nm fluorescence, higher = more signal;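 also: score merges 667 nm feature fluorescence with signal to noise over triplicate slides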
[19] = biological target: Neurogenic locus notch homolog protein 3 (Homo sapiens) (UniProt Q9UM47); experiment: NOTCH3 binders on small-molecule microarray, primary screen, biochemical, 635/667 nm fluorescence (AID 1096); conditions: NOTCH3 binding, 635 nm fluorescence, higher = more signal
[20] = small-molecule microarray binders of probe aEGFR, primary screen, biochemical, biotinylated probe, 635/667 nm fluorescence (AID 1097); conditions: higher = more signal;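 also: probe is a biotinylated anti-EGFR antibody binding compounds printed on slides; score combines fluorescence near 667 nm and signal to noise of each spot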

Chain of Neurogenic locus notch homolog protein 3 (Homo sapiens) (Q9UM47 whole entry, looked up): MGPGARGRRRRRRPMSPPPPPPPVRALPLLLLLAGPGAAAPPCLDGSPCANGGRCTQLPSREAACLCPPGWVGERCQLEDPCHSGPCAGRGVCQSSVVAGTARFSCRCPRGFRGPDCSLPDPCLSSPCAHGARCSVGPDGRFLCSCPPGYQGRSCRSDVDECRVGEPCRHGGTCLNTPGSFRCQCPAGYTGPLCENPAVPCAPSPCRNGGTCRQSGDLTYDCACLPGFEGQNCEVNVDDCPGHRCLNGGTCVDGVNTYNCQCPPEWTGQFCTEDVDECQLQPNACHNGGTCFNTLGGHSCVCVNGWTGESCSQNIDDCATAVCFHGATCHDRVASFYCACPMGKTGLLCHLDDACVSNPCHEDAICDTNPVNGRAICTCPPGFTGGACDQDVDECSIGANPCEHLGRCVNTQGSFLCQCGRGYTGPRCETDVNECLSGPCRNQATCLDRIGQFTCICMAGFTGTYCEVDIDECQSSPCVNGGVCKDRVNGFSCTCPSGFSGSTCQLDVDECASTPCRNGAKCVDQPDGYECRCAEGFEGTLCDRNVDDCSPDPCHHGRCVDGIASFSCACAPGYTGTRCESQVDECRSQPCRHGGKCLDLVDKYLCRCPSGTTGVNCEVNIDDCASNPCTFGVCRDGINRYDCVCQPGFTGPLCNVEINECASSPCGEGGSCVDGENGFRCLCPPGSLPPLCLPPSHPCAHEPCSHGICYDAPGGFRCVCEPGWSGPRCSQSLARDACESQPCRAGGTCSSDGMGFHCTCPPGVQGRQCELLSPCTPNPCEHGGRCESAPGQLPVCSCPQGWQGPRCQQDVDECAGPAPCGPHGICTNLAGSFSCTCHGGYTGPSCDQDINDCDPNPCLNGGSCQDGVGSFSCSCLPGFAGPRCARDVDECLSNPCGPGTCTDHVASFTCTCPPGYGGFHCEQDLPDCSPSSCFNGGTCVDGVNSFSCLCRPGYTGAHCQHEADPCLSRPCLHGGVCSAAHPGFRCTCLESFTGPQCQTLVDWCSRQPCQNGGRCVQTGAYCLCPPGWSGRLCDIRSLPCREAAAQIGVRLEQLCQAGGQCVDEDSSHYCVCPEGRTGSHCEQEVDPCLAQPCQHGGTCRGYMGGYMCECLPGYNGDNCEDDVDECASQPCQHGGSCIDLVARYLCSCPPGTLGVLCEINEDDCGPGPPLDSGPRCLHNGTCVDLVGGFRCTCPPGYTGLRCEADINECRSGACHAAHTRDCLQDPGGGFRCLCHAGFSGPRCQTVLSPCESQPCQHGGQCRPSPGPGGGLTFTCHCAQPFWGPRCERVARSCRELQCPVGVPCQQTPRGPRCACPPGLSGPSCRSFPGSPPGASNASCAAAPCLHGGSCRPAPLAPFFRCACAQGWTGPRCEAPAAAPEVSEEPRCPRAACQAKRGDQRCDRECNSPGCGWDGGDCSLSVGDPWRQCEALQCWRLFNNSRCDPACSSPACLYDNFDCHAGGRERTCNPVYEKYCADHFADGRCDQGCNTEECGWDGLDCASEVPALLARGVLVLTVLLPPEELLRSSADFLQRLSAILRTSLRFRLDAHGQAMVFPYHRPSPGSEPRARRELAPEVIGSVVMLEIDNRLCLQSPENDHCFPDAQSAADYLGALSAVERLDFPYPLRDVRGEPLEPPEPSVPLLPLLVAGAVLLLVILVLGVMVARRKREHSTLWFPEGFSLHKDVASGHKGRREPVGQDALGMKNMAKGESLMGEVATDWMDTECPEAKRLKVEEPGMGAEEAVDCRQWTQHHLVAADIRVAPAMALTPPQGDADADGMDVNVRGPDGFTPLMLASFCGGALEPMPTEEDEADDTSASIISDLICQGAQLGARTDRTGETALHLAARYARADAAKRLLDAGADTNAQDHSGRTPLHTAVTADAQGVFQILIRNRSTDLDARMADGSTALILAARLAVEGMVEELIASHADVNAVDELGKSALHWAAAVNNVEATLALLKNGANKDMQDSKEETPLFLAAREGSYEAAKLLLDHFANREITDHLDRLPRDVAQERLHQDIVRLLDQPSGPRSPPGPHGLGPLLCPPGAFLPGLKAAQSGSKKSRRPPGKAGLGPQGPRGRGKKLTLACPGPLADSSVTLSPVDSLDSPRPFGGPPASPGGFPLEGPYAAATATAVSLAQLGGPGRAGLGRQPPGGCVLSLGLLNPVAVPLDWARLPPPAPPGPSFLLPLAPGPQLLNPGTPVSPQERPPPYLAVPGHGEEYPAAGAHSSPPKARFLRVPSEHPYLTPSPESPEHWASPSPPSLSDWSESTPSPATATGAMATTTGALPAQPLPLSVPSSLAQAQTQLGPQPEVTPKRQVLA
Chain of Torsin-1A-interacting protein 2 (Homo sapiens) (Q8NFQ8 whole entry, looked up): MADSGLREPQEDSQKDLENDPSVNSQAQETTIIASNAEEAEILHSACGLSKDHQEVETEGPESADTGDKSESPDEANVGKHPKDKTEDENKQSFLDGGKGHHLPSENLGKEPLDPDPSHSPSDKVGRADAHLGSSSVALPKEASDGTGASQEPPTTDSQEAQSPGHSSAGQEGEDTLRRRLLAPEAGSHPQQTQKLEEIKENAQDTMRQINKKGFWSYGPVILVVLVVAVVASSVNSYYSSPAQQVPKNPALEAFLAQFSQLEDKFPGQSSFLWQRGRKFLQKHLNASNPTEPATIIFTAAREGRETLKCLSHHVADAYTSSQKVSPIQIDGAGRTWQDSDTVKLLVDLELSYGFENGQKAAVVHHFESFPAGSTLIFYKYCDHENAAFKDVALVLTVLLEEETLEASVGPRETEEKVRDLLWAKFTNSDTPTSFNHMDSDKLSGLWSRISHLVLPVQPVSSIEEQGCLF
Chain of Pro-neuregulin-1, membrane-bound isoform (Homo sapiens) (Q02297 whole entry, looked up, the tested form may be a part, canonical isoform): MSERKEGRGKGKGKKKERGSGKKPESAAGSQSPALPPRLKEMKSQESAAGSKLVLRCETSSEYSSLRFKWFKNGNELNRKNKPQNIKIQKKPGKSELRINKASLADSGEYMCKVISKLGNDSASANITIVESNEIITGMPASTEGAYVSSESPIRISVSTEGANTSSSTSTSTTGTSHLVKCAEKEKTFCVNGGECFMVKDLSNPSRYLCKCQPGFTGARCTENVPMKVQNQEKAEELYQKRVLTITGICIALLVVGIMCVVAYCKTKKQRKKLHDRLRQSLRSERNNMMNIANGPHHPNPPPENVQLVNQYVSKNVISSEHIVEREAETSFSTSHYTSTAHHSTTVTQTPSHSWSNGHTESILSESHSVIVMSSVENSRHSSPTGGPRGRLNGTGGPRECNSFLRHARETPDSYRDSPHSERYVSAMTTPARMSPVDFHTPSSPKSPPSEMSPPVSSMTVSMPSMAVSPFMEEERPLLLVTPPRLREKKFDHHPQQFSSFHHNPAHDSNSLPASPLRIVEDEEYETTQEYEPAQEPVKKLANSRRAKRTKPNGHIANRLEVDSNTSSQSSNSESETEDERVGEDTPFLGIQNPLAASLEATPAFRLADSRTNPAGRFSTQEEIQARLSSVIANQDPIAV

| Compound | composite z-score [1] | composite z-score [2] | composite z-score [3] | composite z-score [4] | composite z-score [5] | composite z-score [6] | composite z-score [7] | z-score [8] | composite z-score [9] | composite z-score [10] | composite z-score [11] | z-score [12] | z-score [13] | z-score [14] | composite z-score [15] | z-score [16] | composite z-score [17] | composite z-score [18] | composite z-score [19] | composite z-score [20] |
| --- | --- | --- | --- | --- | --- | --- | --- | --- | --- | --- | --- | --- | --- | --- | --- | --- | --- | --- | --- | --- |
| C=C(COC)C(=O)CC[C@@H](OC(=O)c1ccccc1-c1ccccc1C(=O)O)c1cccc(OCCO)c1 | -0.124 | 0.098 | -0.14 | 0.457 | -0.66 | 0.691 | 0.137 | 0.658 (inactive) | -0.0665 | -0.0645 | 0.437 | 0.586 (inactive) | -1.51 (inactive) | -0.409 (inactive) | 0.132 | 0.826 (inactive) | -0.183 | 0.518 | -0.338 | -0.173 |
| C=CCC(OC(C)=O)[C@@H]1[C@@H](N(Cc2cccc3ccccc23)C(=O)Cc2ccc(OC)cc2)c2cc(OCCCO)ccc2N1C(=O)Cc1ccc(OC)cc1 (stereo not given in full) | 0.163 | 0.045 | -0.0396 | -0.236 | -0.111 | -0.0173 | -0.832 | -0.781 (inactive) | -0.0127 | -0.113 | -0.59 | 0.395 (inactive) | -1.38 (inactive) | -0.275 (inactive) | 0.0872 | 2.21 (inactive) | -0.0691 | -0.318 | -0.89 | -0.166 |
| C=C(COC)/C(=C/C[C@H](OC(C)=O)c1cccc(OCCO)c1)c1cc(C(=O)OC)ccc1OC | -0.269 | 0.952 | -0.0986 | 0.318 | -0.38 | 0.0557 | 0.691 | -3.63 (inactive) | 0.276 | -0.0296 | 0.905 | -25.1 (active) | -20.5 (active) | -4.33 (inactive) | 0.574 | 1.57 (inactive) | 0.0056 | 1.29 | 0.694 | -0.151 |
| COc1ccc([Si](C)(C)[C@H]2[C@H](CCO)O[C@@]3(C(=O)N(Cc4ccc(N5C(=O)c6cccc7cccc5c67)cc4)c4ccccc43)[C@@H]2C)cc1 | 0.633 | -0.213 | -0.0692 | -0.397 | -0.831 | 1.1 | 0.657 | -4.45 (inactive) | 0.025 | -0.261 | 0.126 | 0.341 (inactive) | 0.472 (inactive) | 26 (active) | 0.589 | 2.02 (inactive) | -0.169 | -0.688 | -0.601 | -0.272 |
| COCCOC(=O)N1C(=O)[C@@]2(c3cc(C#CC4(O)CCCCCC4)ccc31)[C@H](c1ccc(O)cc1)N1[C@H](c3ccccc3)[C@H](c3ccccc3)OC(=O)[C@H]1[C@@H]2C(N)=O | -0.0102 | 1.54 | 0.103 | 0.631 | 0.397 | 1.1 | 0.874 | -0.868 (inactive) | 0.351 | -0.0173 | 1.5 | -0.549 (inactive) | -3.29 (inactive) | -0.624 (inactive) | 2.01 | 2.01 (inactive) | 0.178 | 0.0282 | 0.928 | -0.0924 |
| CC(C)C(=C=CC[C@H](O)c1ccc(OCCO)cc1)C[C@H](O)COCc1ccccc1 | -0.254 | 1.75 | -0.128 | 0.411 | -0.438 | 0.639 | 1.09 | -1.37 (inactive) | -0.0173 | -0.0994 | 1.23 | 1.09 (inactive) | -2.45 (inactive) | -0.668 (inactive) | 1.76 | 0.775 (inactive) | -0.119 | 1.51 | 0.229 | -0.166 |
| CC(=O)NCCCC[C@@H]1NC(=O)[C@@H]2C[C@H](C(=O)O)[C@H](c3cccc(OCCO)c3)N2C1=O | -0.16 | 0.619 | -0.112 | 0.321 | 0.124 | 0.0677 | 1.31 | 0.356 (inactive) | 0.199 | -0.153 | 1.55 | 1.18 (inactive) | -0.201 (inactive) | 1.46 (inactive) | 0.654 | 0.809 (inactive) | -0.0846 | 1.6 | 0.58 | 0.0437 |
| CCCCC(=C=CC[C@H](O)c1cccc(OCCO)c1)CCO | -0.0452 | -0.0768 | -0.0976 | -0.662 | -0.854 | 0.52 | 0.519 | 0.125 (inactive) | -0.101 | 0.0623 | -0.19 | 0.166 (inactive) | -0.486 (inactive) | -1.16 (inactive) | 1.33 | 1.11 (inactive) | -0.12 | 0.0201 | -0.498 | -0.268 |
| CCOC(=O)C[C@H]1[C@H](OC(=O)c2ccc(-c3ccccc3)cc2)[C@@H](NC(=O)C2CCCCC2)c2cc(OCCCO)ccc2N1C(=O)c1ccc2ccccc2n1 | 0.0371 | 0.3 | -0.0788 | 0.361 | 0.689 | 0.738 | 0.741 | -0.429 (inactive) | 0.483 | -0.226 | 1.12 | -0.778 (inactive) | -1.55 (inactive) | -0.327 (inactive) | 1.72 | 2.33 (inactive) | 0.0366 | 0.0692 | 1.1 | -0.0631 |
| COc1ccc([Si](C)(C)[C@H]2[C@H](CC(=O)N(CCO)Cc3ccccc3)O[C@@]3(C(=O)N(Cc4cccc(N5C(=O)COc6ccccc65)c4)c4ccccc43)[C@@H]2C)cc1 | 1.54 | 0.347 | -0.106 | 0.585 | 0.703 | 1.11 | 1.27 | -1.84 (inactive) | -0.103 | 0.245 | 1.44 | 2.21 (inactive) | 0.272 (inactive) | 3.48 (inactive) | 2.13 | 2.09 (inactive) | -0.0846 | 0.97 | 0.496 | 0.0927 |
